Reference: PubChem BioAssay (EPA / NIEHS)
Inconclusive results are not listed. Activity calls are given as the source filed them. How the source made its calls, unless noted: active means hit-call score of the fitted dose curve at least 0.9, where 1 is the maximum; inactive means score below 0.9.

Tests used:
[1] = ATG_PXRE_CIS: Attagene CIS-FACTORIAL HepG2 Assay for human Pregnane X Receptor Element (PXRE) (AID 2282957); details: HepG2 Attagene CIS-FACTORIAL PXRE reporter, mRNA; actives raise or lower the signal
In short: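 Cells: HepG2, transiently transfected reporter units under cis promoter control. Exposure: 24 h. Detection: reporter mRNA via RT-PCR/CE fluorescence; bidirectional fitting, DMSO-referenced.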

[2] = ATG_PPRE_CIS: Attagene CIS-FACTORIAL HepG2 Assay for human Peroxisome Proliferator-activated Response Element (PPRE) (AID 2282958); details: HepG2 PPRE cis-element reporter, Attagene transcription factor profiling; actives raise or lower the signal
In short: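 Multiplexed reporter transcription units under cis-regulatory promoters were transfected into HepG2 cells to capture endogenous factor activity. A 24 h incubation preceded RNA isolation and fluorescent RT-PCR fragment analysis.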

[3] = ATG_RORE_CIS: Attagene CIS-FACTORIAL HepG2 Assay for human RAR-related Orphan Receptor Element (RORE) (AID 2282959); details: HepG2 Attagene cis-factorial RORE reporter, mRNA; actives raise or lower the signal
In short: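 Fluorescence intensity of reporter-specific cDNA fragments, separated by capillary electrophoresis, gives the signal. Source: HepG2 liver cells transiently transfected with cis-element reporters and exposed 24 h; DMSO-normalized bidirectional fit.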

[4] = ATG_Sox_CIS: Attagene CIS-FACTORIAL HepG2 Assay for human SRY-box transcription factor (SOX) (AID 2282960); details: HepG2 Attagene cis-factorial SOX reporter, mRNA; actives raise or lower the signal
In short: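 After 24 h of chemical treatment, transfected HepG2 reporter cells are lysed for total RNA. Transcript levels come from RT-PCR with labelled primer extension and capillary electrophoresis, analysed bidirectionally versus DMSO.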

[5] = target: Transcription factor Sp1 (Homo sapiens) (UniProt P08047); assay: ATG_Sp1_CIS: Attagene CIS-FACTORIAL HepG2 Assay for human Specificity Protein 1 (Sp1) (AID 2282961); details: HepG2 Sp1 cis-reporter transcription, actives raise or lower the signal
In short: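 Sp1-driven reporter mRNA, read as capillary electrophoresis fluorescence after RT-PCR, in transiently transfected HepG2 cells dosed for 24 h; signal change in either direction relative to DMSO.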

[6] = ATG_SREBP_CIS: Attagene CIS-FACTORIAL HepG2 Assay for human Sterol Regulatory Element Binding (SREBP) (AID 2282962); details: HepG2 Attagene cis-factorial SREBP reporter, mRNA; actives raise or lower the signal
In short: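 Twenty-four hours after chemical dosing of transfected HepG2 cultures, reporter RNA was converted to cDNA, amplified, end-labelled with 6-FAM and resolved by capillary electrophoresis. Responses were fitted relative to DMSO.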

[7] = target: Signal transducer and activator of transcription 3 (Homo sapiens) (UniProt P40763); assay: ATG_STAT3_CIS: Attagene CIS-FACTORIAL HepG2 Assay for human Signal Transducer and Activator of Transcription 3 (STAT3) (AID 2282963); details: HepG2, Attagene cis-factorial STAT3 reporter transcription; actives raise or lower the signal
In short: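 Transcript-level reporter assay. HepG2 transient MRTU transfection, 24 h exposure, fluorescence detection after RT-PCR and CE; DMSO baseline.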

[8] = ATG_TA_CIS: Attagene CIS-FACTORIAL HepG2 Assay for human TA Basal Promoter (AID 2282964); details: HepG2 Attagene CIS-factorial TA basal promoter reporter; actives raise or lower the signal
In short: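 HepG2 cells transiently transfected with multiple reporter units under cis promoter elements, reporting endogenous transcription factor activity; this endpoint tracks the TA basal promoter as background control. Reporter mRNA after 24 h dosing measured by RT-PCR/capillary electrophoresis; bidirectional fits versus DMSO.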

[9] = ATG_TCF_b_cat_CIS: Attagene CIS-FACTORIAL HepG2 Assay for human T-Cell-Factor with beta-catenin (TCF/b-cat) (AID 2282965); details: HepG2 TCF/beta-catenin cis-reporter transcription, actives raise or lower the signal
In short: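 HepG2 cells transiently transfected with multiple cis-promoter-regulated reporter transcription units, so endogenous transcription factor activity is measured. Reporter mRNA read 24 hours after dosing by RT-PCR, fluorescent labelling and capillary electrophoresis; bidirectional fitting against DMSO.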

[10] = ATG_TAL_CIS: Attagene CIS-FACTORIAL HepG2 Assay for human TAL Basal Promoter (AID 2282966); details: HepG2 Attagene cis-factorial TAL promoter reporter; actives raise or lower the signal;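 further: background control endpoint measuring basal TAL promoter reporter mRNA not a specific factor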
In short: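 RT-PCR plus capillary electrophoresis quantifies reporter mRNA induction in transiently transfected HepG2 cells after 24 h chemical treatment. DMSO serves as negative control and baseline for bidirectional fitting.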

[11] = ATG_TGFb_CIS: Attagene CIS-FACTORIAL HepG2 Assay for human Transforming Growth Factor (TGF) (AID 2282967); details: HepG2 Attagene CIS TGFb reporter, mRNA transcription; actives raise or lower the signal
In short: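 HepG2 cells transiently transfected with cis-promoter-driven multiple reporter units measure endogenous TF activity; reporter mRNA quantified at 24 h by RT-PCR, FAM labeling, HpaI digestion and capillary electrophoresis. Bidirectional fit vs DMSO.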

[12] = ATG_VDRE_CIS: Attagene CIS-FACTORIAL HepG2 Assay for human Vitamin D Receptor Element (VDRE) (AID 2282968); details: HepG2 VDRE cis-reporter transcription, actives raise or lower the signal
In short: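 RT-PCR/CE readout of reporter mRNA; HepG2, transient transfection, 24 h dosing; DMSO baseline; bidirectional analysis.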

[13] = target: Estrogen receptor (Homo sapiens) (UniProt P03372); assay: ATG_ERa_TRANS: Attagene TRANS-FACTORIAL HepG2 Assay for human Estrogen Receptor alpha (ERa) (AID 2282970; active means hit-call score of the fitted dose curve at least 0.9, where 1 is the maximum); details: HepG2 Attagene TRANS ERa GAL4 reporter, mRNA
In short: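 Cells: HepG2, transiently transfected. Construct: GAL4-UAS reporter units regulated by exogenous NR-Gal4 chimeras. Time: 24 h. Detection: reporter mRNA by RT-PCR, capillary electrophoresis, fluorescence. Baseline: DMSO, upward fitting.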

[14] = target: X-box-binding protein 1 (Homo sapiens) (UniProt P17861); assay: ATG_Xbp1_CIS: Attagene CIS-FACTORIAL HepG2 Assay for human X-box Binding Protein 1 (XBP1) (AID 2282972); details: HepG2 XBP1 cis-element reporter, Attagene multiplex; actives raise or lower the signal
In short: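 After a 24-hour chemical exposure of HepG2 cells carrying cis-regulated reporters, reporter mRNA levels are assessed. Quantification uses RT-PCR, 6-FAM labelling and capillary electrophoresis. Gain- or loss-of-signal is fitted against DMSO.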

[15] = ATG_M_19_TRANS: Attagene TRANS-FACTORIAL HepG2 Assay for M19 Transcription Factor (Internal Marker) (AID 2282974; active means hit-call score of the fitted dose curve at least 0.9, where 1 is the maximum); details: HepG2 Attagene TRANS-FACTORIAL M19 internal marker reporter
In short: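 Measured here: internal-marker reporter transcript from HepG2 cells transfected with MRTUs, harvested at 24 h. cDNA PCR products were 6-FAM labelled by primer extension, cut with HpaI for 2 h at 37 C, and resolved by CE.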

[16] = target: Paired box protein Pax-6 (Homo sapiens) (UniProt P26367); assay: ATG_Pax6_CIS: Attagene CIS-FACTORIAL HepG2 Assay for human Paired Box 6 (PAX6) (AID 2282956); details: HepG2 CIS-FACTORIAL PAX6 reporter transcription, RNA readout; actives raise or lower the signal
In short: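 After twenty-four hours of chemical exposure, transfected HepG2 cells are harvested for RNA. Cis-promoter reporter transcripts are amplified, fluorescently labelled and sized by capillary electrophoresis, with gain and loss of signal scored against DMSO.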

[17] = ATG_GAL4_TRANS: Attagene TRANS-FACTORIAL HepG2 Assay for GAL4 (Internal Marker) (AID 2282976; active means hit-call score of the fitted dose curve at least 0.9, where 1 is the maximum); details: HepG2 Attagene TRANS GAL4 internal marker reporter
In short: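 In transfected human HepG2 liver cells dosed 24 h, GAL4 reporter mRNA serves as a baseline marker. Detection by RT-PCR with fluorescent capillary electrophoresis, activity fitted upward relative to DMSO.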

[18] = target: Steroid hormone receptor ERR1 (Homo sapiens) (UniProt P11474); assay: ATG_ERRa_TRANS: Attagene TRANS-FACTORIAL HepG2 Assay for human Estrogen-Related Receptor alpha (ERRa) (AID 2282971; active means hit-call score of the fitted dose curve at least 0.9, where 1 is the maximum); details: HepG2 Attagene TRANS reporter, ERRa transactivation
In short: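 Reporter transcripts from ERRa-Gal4 chimera activity measured in transiently transfected human HepG2 cells 24 hours after dosing, using RT-PCR with 6-FAM primer extension, HpaI digestion and capillary electrophoresis; DMSO is baseline.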

Measured: AC50

Sequence of Paired box protein Pax-6 (Homo sapiens) (P26367 whole entry, looked up): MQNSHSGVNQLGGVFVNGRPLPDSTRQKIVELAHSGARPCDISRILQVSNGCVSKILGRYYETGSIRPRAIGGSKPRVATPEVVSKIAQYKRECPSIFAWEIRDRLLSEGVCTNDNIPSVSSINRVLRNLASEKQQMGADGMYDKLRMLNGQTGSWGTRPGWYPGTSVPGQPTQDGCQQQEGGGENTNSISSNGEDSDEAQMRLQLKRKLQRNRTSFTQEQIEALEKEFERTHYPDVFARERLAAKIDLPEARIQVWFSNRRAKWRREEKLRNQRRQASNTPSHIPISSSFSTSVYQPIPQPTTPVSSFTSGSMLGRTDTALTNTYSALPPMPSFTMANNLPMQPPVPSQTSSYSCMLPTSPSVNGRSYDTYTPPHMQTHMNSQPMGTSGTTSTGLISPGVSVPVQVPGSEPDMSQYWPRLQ
Sequence of Estrogen receptor (Homo sapiens) (P03372 whole entry, looked up, the tested form may be a part): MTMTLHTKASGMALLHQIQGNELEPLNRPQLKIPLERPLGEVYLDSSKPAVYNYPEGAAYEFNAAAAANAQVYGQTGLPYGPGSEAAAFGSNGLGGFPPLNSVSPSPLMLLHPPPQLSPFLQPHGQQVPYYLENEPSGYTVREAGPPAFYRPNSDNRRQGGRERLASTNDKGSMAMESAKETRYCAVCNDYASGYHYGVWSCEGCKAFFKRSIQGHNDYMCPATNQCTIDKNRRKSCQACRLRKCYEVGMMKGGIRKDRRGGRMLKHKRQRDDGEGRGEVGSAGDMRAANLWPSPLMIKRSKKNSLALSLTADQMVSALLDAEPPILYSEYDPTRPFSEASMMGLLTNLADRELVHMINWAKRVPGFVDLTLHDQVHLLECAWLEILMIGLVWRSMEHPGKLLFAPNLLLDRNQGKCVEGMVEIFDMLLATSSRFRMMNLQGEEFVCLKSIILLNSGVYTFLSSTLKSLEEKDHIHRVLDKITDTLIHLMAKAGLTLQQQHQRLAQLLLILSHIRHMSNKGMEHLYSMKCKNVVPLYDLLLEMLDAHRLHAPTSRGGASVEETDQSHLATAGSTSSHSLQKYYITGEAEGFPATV
Sequence of Steroid hormone receptor ERR1 (Homo sapiens) (P11474 whole entry, looked up, the tested form may be a part): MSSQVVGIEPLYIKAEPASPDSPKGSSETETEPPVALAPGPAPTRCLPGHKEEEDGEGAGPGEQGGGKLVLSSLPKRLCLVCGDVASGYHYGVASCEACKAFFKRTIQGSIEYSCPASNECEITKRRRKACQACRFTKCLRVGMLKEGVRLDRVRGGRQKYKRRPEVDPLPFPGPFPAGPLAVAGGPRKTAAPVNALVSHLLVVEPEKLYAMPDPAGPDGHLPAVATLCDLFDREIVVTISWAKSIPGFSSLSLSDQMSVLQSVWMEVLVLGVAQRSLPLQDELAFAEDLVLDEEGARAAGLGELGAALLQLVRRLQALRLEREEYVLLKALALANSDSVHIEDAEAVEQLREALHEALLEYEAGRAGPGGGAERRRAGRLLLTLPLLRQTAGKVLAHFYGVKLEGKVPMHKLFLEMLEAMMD
Sequence of Signal transducer and activator of transcription 3 (Homo sapiens) (P40763 whole entry, looked up): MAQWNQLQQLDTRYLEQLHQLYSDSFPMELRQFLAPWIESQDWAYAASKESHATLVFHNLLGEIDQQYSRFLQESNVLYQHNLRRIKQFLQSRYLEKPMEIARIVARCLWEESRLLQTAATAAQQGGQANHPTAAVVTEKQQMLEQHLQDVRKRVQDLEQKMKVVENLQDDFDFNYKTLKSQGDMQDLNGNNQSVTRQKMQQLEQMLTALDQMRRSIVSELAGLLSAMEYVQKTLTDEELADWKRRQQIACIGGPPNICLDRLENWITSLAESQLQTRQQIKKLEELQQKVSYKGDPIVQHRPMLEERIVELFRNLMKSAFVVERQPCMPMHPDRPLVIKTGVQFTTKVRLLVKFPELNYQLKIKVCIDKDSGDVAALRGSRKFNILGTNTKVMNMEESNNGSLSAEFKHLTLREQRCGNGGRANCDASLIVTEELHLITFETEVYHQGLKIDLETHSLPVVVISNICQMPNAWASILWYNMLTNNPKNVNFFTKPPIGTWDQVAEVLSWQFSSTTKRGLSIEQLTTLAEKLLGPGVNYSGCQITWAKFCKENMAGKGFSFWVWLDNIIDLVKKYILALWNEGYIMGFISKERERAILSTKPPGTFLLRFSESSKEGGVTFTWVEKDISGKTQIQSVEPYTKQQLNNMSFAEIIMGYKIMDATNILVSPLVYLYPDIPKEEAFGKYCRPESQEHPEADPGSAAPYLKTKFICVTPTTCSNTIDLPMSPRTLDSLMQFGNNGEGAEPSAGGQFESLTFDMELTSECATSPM
Sequence of X-box-binding protein 1 (Homo sapiens) (P17861 whole entry, looked up): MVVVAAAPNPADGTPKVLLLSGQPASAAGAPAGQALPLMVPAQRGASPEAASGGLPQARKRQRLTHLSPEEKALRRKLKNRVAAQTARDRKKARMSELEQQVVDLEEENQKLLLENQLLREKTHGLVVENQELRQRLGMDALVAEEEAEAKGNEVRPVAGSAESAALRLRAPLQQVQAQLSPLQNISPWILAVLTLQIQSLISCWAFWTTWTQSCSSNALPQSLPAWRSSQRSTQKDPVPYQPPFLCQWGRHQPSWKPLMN
Sequence of Transcription factor Sp1 (Homo sapiens) (P08047 whole entry, looked up): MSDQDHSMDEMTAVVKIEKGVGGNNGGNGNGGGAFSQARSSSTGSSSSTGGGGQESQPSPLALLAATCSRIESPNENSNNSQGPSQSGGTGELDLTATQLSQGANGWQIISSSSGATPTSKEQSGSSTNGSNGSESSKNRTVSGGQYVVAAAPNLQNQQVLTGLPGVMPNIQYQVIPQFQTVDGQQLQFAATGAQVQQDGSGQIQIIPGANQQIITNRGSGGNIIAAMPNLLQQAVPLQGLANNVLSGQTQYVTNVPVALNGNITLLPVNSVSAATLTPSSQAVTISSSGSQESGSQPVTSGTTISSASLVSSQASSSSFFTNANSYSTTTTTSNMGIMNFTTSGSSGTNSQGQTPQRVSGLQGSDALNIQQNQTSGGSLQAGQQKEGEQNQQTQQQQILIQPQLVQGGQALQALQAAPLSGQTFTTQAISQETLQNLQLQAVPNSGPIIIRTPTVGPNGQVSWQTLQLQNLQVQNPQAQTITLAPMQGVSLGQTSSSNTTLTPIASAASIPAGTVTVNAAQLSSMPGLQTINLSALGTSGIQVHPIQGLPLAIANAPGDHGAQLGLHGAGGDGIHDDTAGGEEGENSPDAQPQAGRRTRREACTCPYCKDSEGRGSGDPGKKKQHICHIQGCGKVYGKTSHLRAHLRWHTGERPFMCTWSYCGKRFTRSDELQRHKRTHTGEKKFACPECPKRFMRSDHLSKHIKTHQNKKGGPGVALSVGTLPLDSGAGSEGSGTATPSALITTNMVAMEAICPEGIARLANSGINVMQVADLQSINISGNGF

CCCCCCCCCCCC(=O)OCC
not listed: [16] | [17] | [18]
inactive: all other assays above

Cc1cc(C)c(C=O)c(C)c1
active: [1] 1.61 µM | [12] 3.24 µM
not listed: [3] | [6] | [18]
inactive: all other assays above

COC(=O)c1ccccc1C
active: [1] 40.6 µM
not listed: [12] | [13] | [16] | [17] | [18]
inactive: all other assays above

CCCCCCC=O
active: [2] 81.6 µM | [13] 19 µM
not listed: [1] | [5] | [9] | [17] | [18]
inactive: all other assays above

CCC[Si](OC)(OC)OC
active: [1] 129 µM
not listed: [2] | [5] | [17]
inactive: all other assays above

O=C(O)/C=C/c1ccccc1
active: [13] 61.7 µM
not listed: [1] | [15] | [16] | [18]
inactive: all other assays above

O=C(O)c1ccc2c(c1)C(=O)OC2=O
not listed: [2] | [3] | [13] | [16] | [18]
inactive: all other assays above

CC(=O)c1ccc(S(=O)(=O)NC(=O)NC2CCCCC2)cc1
active: [1] 100 µM
not listed: [13] | [16] | [17] | [18]
inactive: all other assays above

C=C(C)C1CC=C(C)C(OC(C)=O)C1 (stereo unspecified)
not listed: [1] | [9] | [17]
inactive: all other assays above

c1ccc(-c2nc3ccccc3[nH]2)cc1
active: [1] 27.4 µM
not listed: [3] | [5] | [15] | [16] | [18]
inactive: all other assays above

CCN(CC)c1cccc(C)c1
active: [1] 27.7 µM
not listed: [9] | [16]
inactive: all other assays above

c1ccc2sc(SSN3CCOCC3)nc2c1
active: [16] 100 µM | [4] 138 µM | [5] 70.4 µM | [6] 59.2 µM | [7] 139 µM | [14] 100 µM
not listed: [2] | [15] | [17] | [18]
inactive: all other assays above

CC(=O)CCC=C(C)C
not listed: [7] | [15] | [16] | [18]
inactive: all other assays above

CCCCCCCCCCCC(C)=O
active: [1] 25.6 µM | [2] 159 µM | [9] 161 µM | [10] 178 µM | [11] 166 µM | [13] 11.6 µM
not listed: [3] | [5] | [6] | [18]
inactive: all other assays above

CCCCCCCC(=O)OCC
not listed: [1] | [3] | [9]
inactive: all other assays above

[Cl][Eu]([Cl])[Cl]
active: [13] 36.6 µM
not listed: [2] | [3] | [15] | [17] | [18]
inactive: all other assays above

CC=CC(=O)OCC(C)C
not listed: [3] | [5] | [18]
inactive: all other assays above

O=C(Nc1ccccc1)c1cc(Cl)ccc1O
active: [1] 25.6 µM | [3] 15.5 µM | [5] 3.65 µM | [6] 5.55 µM | [11] 52.5 µM | [12] 6.51 µM | [14] 4.18 µM
not listed: [2] | [17] | [18]
inactive: all other assays above

CC1CCC(C(C)(C)S)C(=O)C1 (stereo unspecified)
not listed: [1] | [3] | [9] | [16] | [18]
inactive: all other assays above

CC1CC(=O)CC(C)(C)C1 (stereo unspecified)
not listed: [3] | [13] | [15] | [16] | [17] | [18]
inactive: all other assays above
